Data taken from ChEMBL document CHEMBL1961873, “Compounds: GSK PKIS; Assays: Nanosyn kinase panel” (2012).

Key:
[1] = target: Tyrosine-protein kinase Fyn (Homo sapiens) (UniProt P06241); conditions: at 1 µM
[2] = target: Tyrosine-protein kinase HCK (Homo sapiens) (UniProt P08631); conditions: at 0.1 µM
[3] = target: Tyrosine-protein kinase HCK (Homo sapiens) (UniProt P08631); conditions: at 1 µM
[4] = target: Insulin-like growth factor 1 receptor (Homo sapiens) (UniProt P08069); conditions: at 0.1 µM
Insulin-like growth factor 1 receptor (Homo sapiens), sequence (P08069 31-736 limits assumed): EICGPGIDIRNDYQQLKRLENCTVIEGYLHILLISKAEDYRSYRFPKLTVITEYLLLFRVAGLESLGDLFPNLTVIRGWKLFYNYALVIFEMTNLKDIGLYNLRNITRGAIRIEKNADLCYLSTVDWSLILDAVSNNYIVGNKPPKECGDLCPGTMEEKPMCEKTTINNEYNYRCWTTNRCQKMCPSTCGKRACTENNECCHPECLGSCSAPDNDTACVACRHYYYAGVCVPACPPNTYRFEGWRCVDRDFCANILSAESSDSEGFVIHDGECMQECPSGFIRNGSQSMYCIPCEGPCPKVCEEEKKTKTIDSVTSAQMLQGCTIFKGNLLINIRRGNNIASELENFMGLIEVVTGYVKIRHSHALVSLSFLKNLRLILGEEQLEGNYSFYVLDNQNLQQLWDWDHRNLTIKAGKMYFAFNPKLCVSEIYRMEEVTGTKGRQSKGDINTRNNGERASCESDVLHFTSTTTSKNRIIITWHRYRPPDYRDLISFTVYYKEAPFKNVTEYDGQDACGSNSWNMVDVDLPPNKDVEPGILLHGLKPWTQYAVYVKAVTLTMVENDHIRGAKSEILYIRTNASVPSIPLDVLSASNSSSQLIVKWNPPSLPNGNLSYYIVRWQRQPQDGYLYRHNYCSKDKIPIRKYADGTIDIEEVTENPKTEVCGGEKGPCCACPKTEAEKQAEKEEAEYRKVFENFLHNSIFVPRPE
Insulin-like growth factor 1 receptor (Homo sapiens), sequence (P08069 741-1367 limits assumed): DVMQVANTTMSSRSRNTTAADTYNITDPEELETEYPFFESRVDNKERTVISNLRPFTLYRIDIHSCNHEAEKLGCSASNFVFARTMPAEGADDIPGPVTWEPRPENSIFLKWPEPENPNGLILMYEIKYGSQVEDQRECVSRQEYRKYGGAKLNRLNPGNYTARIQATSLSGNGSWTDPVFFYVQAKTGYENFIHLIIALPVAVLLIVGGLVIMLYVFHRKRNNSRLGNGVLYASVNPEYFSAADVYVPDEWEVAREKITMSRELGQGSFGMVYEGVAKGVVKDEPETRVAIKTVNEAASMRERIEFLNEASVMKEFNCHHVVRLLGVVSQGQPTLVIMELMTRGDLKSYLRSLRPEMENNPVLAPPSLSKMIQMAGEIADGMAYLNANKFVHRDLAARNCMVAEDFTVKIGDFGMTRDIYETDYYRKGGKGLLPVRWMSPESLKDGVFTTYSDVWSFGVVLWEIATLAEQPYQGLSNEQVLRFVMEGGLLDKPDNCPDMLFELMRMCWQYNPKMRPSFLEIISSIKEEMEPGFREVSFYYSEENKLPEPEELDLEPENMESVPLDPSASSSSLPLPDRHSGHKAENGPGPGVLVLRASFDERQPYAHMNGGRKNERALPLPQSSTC

[5] = target: Insulin-like growth factor 1 receptor (Homo sapiens) (UniProt P08069); conditions: at 1 µM
[6] = target: Insulin receptor (Homo sapiens) (UniProt P06213); conditions: at 0.1 µM
Insulin receptor (Homo sapiens), sequence (P06213 28-758 limits assumed): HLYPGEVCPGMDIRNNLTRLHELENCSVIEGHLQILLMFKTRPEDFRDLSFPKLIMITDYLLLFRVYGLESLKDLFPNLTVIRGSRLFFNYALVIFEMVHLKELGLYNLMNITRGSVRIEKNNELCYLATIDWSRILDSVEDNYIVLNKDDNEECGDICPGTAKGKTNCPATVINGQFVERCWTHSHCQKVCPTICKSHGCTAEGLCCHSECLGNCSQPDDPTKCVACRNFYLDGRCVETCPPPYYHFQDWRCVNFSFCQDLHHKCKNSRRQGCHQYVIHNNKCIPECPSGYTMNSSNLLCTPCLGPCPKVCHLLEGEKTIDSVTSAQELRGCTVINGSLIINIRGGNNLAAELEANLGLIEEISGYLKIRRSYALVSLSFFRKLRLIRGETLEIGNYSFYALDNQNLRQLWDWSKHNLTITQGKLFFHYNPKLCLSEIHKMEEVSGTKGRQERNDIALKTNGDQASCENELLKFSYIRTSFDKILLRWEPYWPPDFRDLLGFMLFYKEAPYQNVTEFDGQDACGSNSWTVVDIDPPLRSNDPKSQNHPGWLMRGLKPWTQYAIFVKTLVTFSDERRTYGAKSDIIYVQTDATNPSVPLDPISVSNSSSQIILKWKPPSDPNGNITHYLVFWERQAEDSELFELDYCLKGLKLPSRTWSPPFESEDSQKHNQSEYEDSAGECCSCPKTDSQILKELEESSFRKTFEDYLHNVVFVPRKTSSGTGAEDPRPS
Insulin receptor (Homo sapiens), sequence (P06213 763-1382 limits assumed): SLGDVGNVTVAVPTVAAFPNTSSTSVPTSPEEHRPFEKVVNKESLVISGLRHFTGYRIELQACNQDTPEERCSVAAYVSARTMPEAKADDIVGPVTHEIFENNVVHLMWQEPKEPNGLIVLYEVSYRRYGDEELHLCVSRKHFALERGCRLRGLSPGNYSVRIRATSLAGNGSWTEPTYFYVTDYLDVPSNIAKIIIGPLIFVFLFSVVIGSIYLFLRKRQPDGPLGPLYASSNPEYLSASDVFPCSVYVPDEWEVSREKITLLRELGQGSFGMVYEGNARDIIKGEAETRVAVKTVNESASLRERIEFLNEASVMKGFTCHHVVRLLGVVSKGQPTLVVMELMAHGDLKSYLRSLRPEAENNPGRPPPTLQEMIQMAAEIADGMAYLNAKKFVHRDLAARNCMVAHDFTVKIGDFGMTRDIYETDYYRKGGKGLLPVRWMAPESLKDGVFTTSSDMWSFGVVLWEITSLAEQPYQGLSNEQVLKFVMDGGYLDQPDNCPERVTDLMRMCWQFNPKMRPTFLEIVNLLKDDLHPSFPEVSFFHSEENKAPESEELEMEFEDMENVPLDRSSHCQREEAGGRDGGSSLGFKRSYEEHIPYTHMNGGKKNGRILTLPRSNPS

[7] = target: Insulin receptor (Homo sapiens) (UniProt P06213); conditions: at 1 µM
[8] = target: Insulin receptor-related protein (Homo sapiens) (UniProt P14616); conditions: at 0.1 µM
Insulin receptor-related protein (Homo sapiens), sequence (P14616 27-742 limits assumed): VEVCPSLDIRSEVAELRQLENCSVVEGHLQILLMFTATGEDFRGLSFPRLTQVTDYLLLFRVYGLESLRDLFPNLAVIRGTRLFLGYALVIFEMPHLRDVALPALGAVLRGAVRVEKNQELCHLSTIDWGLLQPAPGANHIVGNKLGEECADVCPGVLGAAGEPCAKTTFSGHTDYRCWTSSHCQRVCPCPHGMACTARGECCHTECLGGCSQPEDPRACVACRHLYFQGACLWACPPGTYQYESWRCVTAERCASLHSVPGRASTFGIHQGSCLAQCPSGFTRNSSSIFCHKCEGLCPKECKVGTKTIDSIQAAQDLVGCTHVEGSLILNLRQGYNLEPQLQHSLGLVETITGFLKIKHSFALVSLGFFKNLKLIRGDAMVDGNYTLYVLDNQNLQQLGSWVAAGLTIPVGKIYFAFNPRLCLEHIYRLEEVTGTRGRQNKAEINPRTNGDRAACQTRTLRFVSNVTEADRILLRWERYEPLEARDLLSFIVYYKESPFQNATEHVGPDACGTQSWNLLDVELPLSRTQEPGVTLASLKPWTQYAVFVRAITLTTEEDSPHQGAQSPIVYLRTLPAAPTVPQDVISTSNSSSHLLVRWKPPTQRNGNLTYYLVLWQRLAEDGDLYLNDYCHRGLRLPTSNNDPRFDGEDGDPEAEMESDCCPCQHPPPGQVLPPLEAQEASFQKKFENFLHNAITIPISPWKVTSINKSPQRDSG
Insulin receptor-related protein (Homo sapiens), sequence (P14616 747-1297 limits assumed): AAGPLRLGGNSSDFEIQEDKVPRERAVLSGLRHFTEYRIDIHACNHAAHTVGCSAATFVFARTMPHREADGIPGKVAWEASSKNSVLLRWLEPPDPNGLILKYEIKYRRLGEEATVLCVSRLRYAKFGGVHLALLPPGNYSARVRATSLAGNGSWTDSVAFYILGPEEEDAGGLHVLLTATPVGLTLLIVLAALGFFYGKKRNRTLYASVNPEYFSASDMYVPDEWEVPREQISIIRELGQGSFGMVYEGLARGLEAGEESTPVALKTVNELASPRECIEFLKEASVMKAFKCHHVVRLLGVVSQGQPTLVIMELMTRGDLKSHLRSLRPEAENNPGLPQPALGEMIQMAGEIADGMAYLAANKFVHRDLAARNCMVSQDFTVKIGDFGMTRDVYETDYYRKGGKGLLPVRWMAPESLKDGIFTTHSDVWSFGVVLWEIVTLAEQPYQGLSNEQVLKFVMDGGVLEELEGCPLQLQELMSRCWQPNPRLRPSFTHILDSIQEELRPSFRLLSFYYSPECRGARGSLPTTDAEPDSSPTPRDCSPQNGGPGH

[9] = target: Insulin receptor-related protein (Homo sapiens) (UniProt P14616); conditions: at 1 µM
[10] = target: T1, Tyrosine-protein kinase ITK/TSK (Homo sapiens) (UniProt Q08881); conditions: at 0.1 µM
T1 sequence (whole entry): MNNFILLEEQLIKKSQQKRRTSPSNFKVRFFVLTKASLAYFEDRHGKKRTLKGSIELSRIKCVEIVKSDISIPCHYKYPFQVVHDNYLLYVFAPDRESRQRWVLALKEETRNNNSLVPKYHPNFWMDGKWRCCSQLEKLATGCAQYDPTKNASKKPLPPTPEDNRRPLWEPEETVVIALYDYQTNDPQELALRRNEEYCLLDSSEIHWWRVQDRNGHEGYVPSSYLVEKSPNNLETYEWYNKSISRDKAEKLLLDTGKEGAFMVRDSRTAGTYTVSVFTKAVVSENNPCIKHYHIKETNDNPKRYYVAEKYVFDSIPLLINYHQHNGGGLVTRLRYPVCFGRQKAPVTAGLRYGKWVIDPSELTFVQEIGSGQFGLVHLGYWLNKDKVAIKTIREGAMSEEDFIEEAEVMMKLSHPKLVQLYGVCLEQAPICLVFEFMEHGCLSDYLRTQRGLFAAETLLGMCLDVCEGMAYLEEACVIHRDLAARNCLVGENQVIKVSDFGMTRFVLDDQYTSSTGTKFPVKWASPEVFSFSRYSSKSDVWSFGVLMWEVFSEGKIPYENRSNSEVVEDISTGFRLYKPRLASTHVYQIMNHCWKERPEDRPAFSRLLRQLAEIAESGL

[11] = target: T1, Tyrosine-protein kinase ITK/TSK (Homo sapiens); conditions: at 1 µM
[12] = target: Tyrosine-protein kinase JAK1 (Homo sapiens) (UniProt P23458); conditions: at 0.1 µM
[13] = target: Tyrosine-protein kinase JAK1 (Homo sapiens) (UniProt P23458); conditions: at 1 µM
[14] = target: Tyrosine-protein kinase JAK2 (Homo sapiens) (UniProt O60674); conditions: at 0.1 µM
[15] = target: Tyrosine-protein kinase JAK2 (Homo sapiens) (UniProt O60674); conditions: at 1 µM
[16] = target: T2, Tyrosine-protein kinase JAK3 (Homo sapiens) (UniProt P52333); conditions: at 0.1 µM
T2 sequence (whole entry): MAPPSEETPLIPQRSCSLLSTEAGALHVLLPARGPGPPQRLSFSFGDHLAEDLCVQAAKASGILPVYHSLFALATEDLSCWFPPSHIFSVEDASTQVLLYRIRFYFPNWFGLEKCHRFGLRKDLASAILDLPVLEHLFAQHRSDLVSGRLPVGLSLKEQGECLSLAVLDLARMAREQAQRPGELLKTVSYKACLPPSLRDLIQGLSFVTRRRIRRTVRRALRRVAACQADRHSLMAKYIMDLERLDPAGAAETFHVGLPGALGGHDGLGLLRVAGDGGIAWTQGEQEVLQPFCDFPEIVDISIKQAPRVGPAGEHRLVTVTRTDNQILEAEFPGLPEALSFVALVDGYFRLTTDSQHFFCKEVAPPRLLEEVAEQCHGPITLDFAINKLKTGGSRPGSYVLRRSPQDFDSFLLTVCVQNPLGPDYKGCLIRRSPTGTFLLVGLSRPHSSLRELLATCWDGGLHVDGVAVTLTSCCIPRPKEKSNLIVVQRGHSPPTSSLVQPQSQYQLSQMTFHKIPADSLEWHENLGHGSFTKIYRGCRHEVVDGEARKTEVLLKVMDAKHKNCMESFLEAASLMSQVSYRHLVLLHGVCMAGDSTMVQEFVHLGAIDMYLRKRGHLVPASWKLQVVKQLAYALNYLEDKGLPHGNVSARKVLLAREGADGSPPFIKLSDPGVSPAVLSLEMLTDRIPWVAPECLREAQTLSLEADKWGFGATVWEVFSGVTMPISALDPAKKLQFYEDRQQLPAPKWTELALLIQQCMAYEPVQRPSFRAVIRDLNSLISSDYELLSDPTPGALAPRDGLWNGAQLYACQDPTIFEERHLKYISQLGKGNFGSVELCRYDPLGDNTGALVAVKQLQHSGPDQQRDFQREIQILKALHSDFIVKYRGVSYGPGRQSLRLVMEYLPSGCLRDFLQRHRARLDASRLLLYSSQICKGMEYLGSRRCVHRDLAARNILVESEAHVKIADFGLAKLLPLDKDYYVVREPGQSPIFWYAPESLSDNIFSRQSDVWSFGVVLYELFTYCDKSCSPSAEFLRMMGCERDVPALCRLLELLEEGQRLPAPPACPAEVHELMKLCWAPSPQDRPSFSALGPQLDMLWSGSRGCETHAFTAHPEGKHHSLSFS

[17] = target: T2, Tyrosine-protein kinase JAK3 (Homo sapiens); conditions: at 1 µM
[18] = target: Vascular endothelial growth factor receptor 2 (Homo sapiens) (UniProt P35968); conditions: at 0.1 µM
[19] = target: Vascular endothelial growth factor receptor 2 (Homo sapiens) (UniProt P35968); conditions: at 1 µM
[20] = target: Mast/stem cell growth factor receptor Kit (Homo sapiens) (UniProt P10721); conditions: at 0.1 µM;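 further: values are mean inhibition of KIT, from the GSK PKIS dataset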
Mast/stem cell growth factor receptor Kit (Homo sapiens), sequence (P10721 whole entry): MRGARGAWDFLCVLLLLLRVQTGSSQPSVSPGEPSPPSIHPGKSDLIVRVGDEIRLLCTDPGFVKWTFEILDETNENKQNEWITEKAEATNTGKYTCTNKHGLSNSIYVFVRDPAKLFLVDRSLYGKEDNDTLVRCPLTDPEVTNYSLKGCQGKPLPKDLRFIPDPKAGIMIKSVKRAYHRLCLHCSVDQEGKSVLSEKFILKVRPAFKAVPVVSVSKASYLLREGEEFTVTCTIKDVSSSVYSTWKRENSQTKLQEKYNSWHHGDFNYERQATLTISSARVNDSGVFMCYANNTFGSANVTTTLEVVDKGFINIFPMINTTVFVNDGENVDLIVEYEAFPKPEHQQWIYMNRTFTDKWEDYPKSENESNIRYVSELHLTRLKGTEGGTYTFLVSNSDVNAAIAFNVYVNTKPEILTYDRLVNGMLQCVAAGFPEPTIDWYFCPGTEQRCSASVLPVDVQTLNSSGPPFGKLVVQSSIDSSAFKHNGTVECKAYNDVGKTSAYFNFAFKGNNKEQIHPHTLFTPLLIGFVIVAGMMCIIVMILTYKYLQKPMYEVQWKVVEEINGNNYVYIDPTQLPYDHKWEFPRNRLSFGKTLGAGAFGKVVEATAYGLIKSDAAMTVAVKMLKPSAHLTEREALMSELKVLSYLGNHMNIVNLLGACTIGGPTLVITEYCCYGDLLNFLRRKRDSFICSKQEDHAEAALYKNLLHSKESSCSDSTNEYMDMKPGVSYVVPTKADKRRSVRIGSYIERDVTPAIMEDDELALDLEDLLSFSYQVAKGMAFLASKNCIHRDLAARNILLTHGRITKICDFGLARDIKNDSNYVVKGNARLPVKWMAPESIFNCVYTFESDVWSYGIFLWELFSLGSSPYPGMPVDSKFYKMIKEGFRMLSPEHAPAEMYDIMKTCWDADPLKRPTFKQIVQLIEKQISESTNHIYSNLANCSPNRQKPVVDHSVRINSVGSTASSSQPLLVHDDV

Structure (SMILES)	inhibition [1] [%]	inhibition [2] [%]	inhibition [3] [%]	inhibition [4] [%]	inhibition [5] [%]	inhibition [6] [%]	inhibition [7] [%]	inhibition [8] [%]	inhibition [9] [%]	inhibition [10] [%]	inhibition [11] [%]	inhibition [12] [%]	inhibition [13] [%]	inhibition [14] [%]	inhibition [15] [%]	inhibition [16] [%]	inhibition [17] [%]	inhibition [18] [%]	inhibition [19] [%]	inhibition [20] [%]
COC(=O)Nc1nc2ccc(S(=O)(=O)c3ccc(NC(=O)Nc4cc(C(F)(F)F)ccc4F)cc3)cc2[nH]1	1.28	3.3	7.43	1.19	1.62	0.84	1.88	0.18	1.09	1.08	2.62	0.99	-1.29	1.28	1.9	-1.12	0.84	4.59	6.23	2.47
CCOc1ccc2c(-c3ccnc(Nc4cccc(C(F)(F)F)c4)n3)cnn2n1	4.94	4.28	6.8	-0.5	1.57	0.36	1.46	0.63	1	0.45	4.47	1.9	5.28	0.91	0.53	-1.95	-0.21	4.26	7.57	3.18
Fc1ccc(-c2nn3ccccc3c2-c2ccncc2)cc1	1.04	1.96	5.95	0.6	0.31	1.92	4.03	-0.72	0.71	1.1	1.56	0.87	-0.62	0.36	1.23	-0.48	0.18	3.84	9.61	1.23
COc1cc2ncn(-c3cc(OCc4ccccc4C(F)(F)F)c(C(=O)N(C)C)s3)c2cc1OC	8.11	2.13	10.1	1.61	-0.15	2.79	1.7	-2.24	-0.76	0.81	1.76	-1.58	8.12	0.32	-0.19	-0.48	14.7	6.67	27.5	0.26
CCn1cc(-c2ccnc3[nH]ccc23)c(-c2cccc(NC(=O)Nc3ccc(OCc4ccccc4)cc3)c2)n1	1.64	0.36	2.34	-3.42	0.41	2.08	3.81	-1.45	-1.26	-0.92	-0.24	1.9	1.7	-0.01	-1.69	-1.38	-0.25	0.29	7.33	-2.3
[O-][S+]1CCN(Cc2ccc(-c3ccc4ncnc(Nc5ccc(OCc6cccc(F)c6)c(Cl)c5)c4c3)o2)CC1	6	6.09	9.6	3.08	5.73	5.28	4.61	2.99	3.54	1.07	2.41	6.24	9.08	1.51	1.04	-1.66	-0.12	5.24	7.82	4.47
Nc1ncc(-c2cccc(S(N)(=O)=O)c2)c2scc(-c3ccc(F)c(Cl)c3)c12	32.6	28.2	76.1	0.87	1.23	-0.93	1.76	2.94	4.45	0.53	3.69	2.73	6.91	0.29	1.31	-2.63	-0.64	6.89	34.2	38
CCc1nn2ncccc2c1-c1ccnc(NC2CC2)n1	5.07	5.27	5.74	1.94	2	2.33	4.74	2.32	1.77	1.28	1.59	1.35	0.58	0.9	1.59	-2.87	-0.27	3.91	5.8	3.6
Nc1nc(-c2cccc(Cl)c2)c(-c2ccc3ncccc3n2)s1	5.51	3.98	9.71	3.52	2.56	6.92	7.08	1.7	4.52	1.66	1.36	2.71	14.3	0.64	0.69	-2.58	-0.69	33.1	67.4	5.86
COc1cccc(-n2ncc3c(N/N=C/c4ccc(F)cc4)ncnc32)c1	31.1	6.41	17.5	2.52	3.62	-0.02	2.69	2.92	2.32	1.34	2.7	4.84	6.9	1.38	4.42	-1.52	1.02	8.15	20.6	5.42
O=C(Nc1n[nH]c2cc(-c3ccc(F)cc3)ccc12)C1CC1	3.69	5.36	8.36	4.19	0.88	3.21	5.18	1.75	1.45	1.07	2.49	1.55	4.17	1.12	1.73	-0.91	-0.96	6.51	19.5	3.1
c1cc(-c2cnn3nc(N4CCOCC4)ccc23)nc(NC2CC2)n1	4.87	7.14	11.7	4.81	5	4.73	8.56	2.65	1.15	1.06	3.22	0.54	-6.96	2.21	1.85	-1.14	-0.05	12.9	48	6.83
CC1=C(C(=O)Nc2cc(Cl)c3[nH]ncc3c2)C(c2ccc(C(F)(F)F)cc2)CC(=O)N1 (stereo not given)	4.45	4.68	6.23	2.66	2.67	5.06	6.02	0.76	1.79	1.11	2.35	9.58	51.5	2.99	29.2	2.49	42.3	4.67	6.91	4.2
COc1cc2c(cc1Nc1nc(Nc3ccsc3C(N)=O)c3cc[nH]c3n1)N(C(=O)CN(C)C)CCC2(C)C	1.15	6.46	12.9	98.1	97.1	98.7	98	98	97.9	1.74	3.88	4.13	2.78	0.97	0.03	0.41	1.42	8.34	14.1	18.8
COc1ccc(-c2oc3ncnc(N)c3c2-c2ccc(NC(=O)Nc3cc(C(F)(F)F)ccc3F)cc2)cc1	52.1	31	86.1	4.58	7.94	4.98	27.2	1.97	6.8	5.01	40.8	14.6	43.3	2.04	14.4	1.04	3.12	75.4	73.7	37.9
CNC(=O)c1cncc(/C=C/c2ccccc2Cl)c1	6.88	1.18	11.3	6.84	5.76	-1.75	-1.65	-0.5	-1.16	1.6	2.43	1.61	10.6	0.26	1.2	1.51	2.32	0.94	8.36	0.25
COc1cc(/C=N/Nc2ncnc3[nH]ncc23)ccc1O	41.2	11.1	54.2	3.46	12.5	5.52	15.3	3.28	3.65	1.29	7.65	8.12	9.29	1.72	4.07	-1.64	2.59	10.3	45.6	11.4
